{
  "source": "PubChem BioAssay AID588331",
  "about": "(National Center for Advancing Translational Sciences (NCATS), 2011)",
  "note": "Inconclusive results are not listed. Calls of active or inactive are those of the source. The call rests on the fitted dose curve; in most records, active means well fitted inhibition curve with a large enough effect; inconclusive means small, poorly fitted or top-dose-only effect; inactive means flat fitted curve, though single readings scatter.",
  "data": [
    {"test_system": "Trypanosoma brucei 6-phosphofructokinase (PFK)", "experiment": "Confirmatory Assay to Find Inhibitors of T. brucei phosphofructokinase: High F6P", "conditions": "Kinase-Glo luminescence; series mostly up to 57.5 µM; activity change, negative = inhibition: at the top concentration", "description": "Various species of the protozoan family Trypanosomatidae are responsible for a range of serious human diseases in tropical and subtropical areas of the world. […] Many of the disorders caused by trypanosomatids are fatal if left untreated, but most currently used drugs are inefficient and toxic. […] Oxidative metabolism involving the mitochondrial tricarboxylic acid cycle and oxidative phosphorylation are repressed in these parasites, and recent RNA interference (RNAi) experiments have shown that even partial depletion of certain individual glycolytic enzymes can lead to the death of cultured parasites. One such glycolytic enzyme, phosphofructokinase (PFK), catalyzes the formation of fructose-1,6-bisphosphate (F1,6BP) and ADP from fructose-6-phosphate (F6P) and ATP, and in many metabolic circumstances makes an important contribution to the control of flux through the glycolytic pathway. As a specific glycolytic target, PFK is particularly attractive as it catalyzes the first irreversible step in glycolysis, and structural and kinetic studies have shown very substantial and essential differences from corresponding host enzymes, allowing for the discovery of parasite-selective inhibitors. A luminescent secondary assay was also performed that used luciferase-based nucleotide detection (ADP-Glo, Promega) similar to the qHTS, but that alternatively used saturating concentrations (10x Km concentrations) of ATP or F6P to determine if inhibitor potencies were shifted due to particular substrate competition. […] NIH Molecular Libraries Probe Production Network [MLPCN] NIH Chemical Genomics Center [NCGC] Grant: 1 R03 MH092153-01 PI Name: Malcolm Walkinshaw, University of Edinburgh\nSubstrate buffer was dispensed into white, solid 1536-well plates at 3 uL/well in 0.1M triethanolamine (TEA) buffer, pH 8.0, containing final concentrations of 5 mM MgCl2 and 0.01% Tween20. Standard substrate buffer contained 0.5 mM fructose-6-phosphate (F6P) and 0.1 mM ATP, high ATP substrate buffer contained 0.5 mM fructose-6-phosphate (F6P) and 1mM ATP, high F6P substrate buffer contained 5mM fructose-6-phosphate (F6P) and 0.1 mM ATP, and high ATP/F6P buffer contained 5 mM fructose-6-phosphate (F6P) and 1 mM ATP. Then, 23 nl of compounds or DMSO were delivered to each well using a pin tool. One uL of T. brucei PFK (0.1 M TEA, 0.01% Tween20, 0.1% bovine serum albumin (BSA) and 1.25 nM PFK, final concentrations) was then dispensed, and plates were incubated at room temperature for 45 min. The luminescent detection reagent, Kinase-Glo Plus (Promega), was then added at 2ul/well and incubated for ten minutes at room temperature. The plates were measured on a ViewLux plate reader for luminescent signal using a clear filter with a one second exposure. The %Activity was determined from the corrected luminescence values. 1x (1.25nM) and 0x PFK enzyme controls (untreated) were included to normalize %Activity of identified inhibitors; 0x enzyme values corresponded to 100%Activity (full inhibition), while 1x PFK enzyme values were used to normalize 0% Activity (no inhibition).", "values": [
      {"smiles": "COc1ccc(CC(=O)Nc2ccc(S(=O)(=O)Nc3cc(C)on3)cc2)cc1OC", "activity change, negative = inhibition": "4.52% (inactive)"},
      {"smiles": "Cc1cc(NS(=O)(=O)c2ccc(NC(=O)C(C)(C)c3ccc(Cl)c(Cl)c3)cc2)no1", "activity change, negative = inhibition": "-0.0491% (inactive)"},
      {"smiles": "O=C(Cc1ccc(Cl)c(Cl)c1)Nc1ccc(S(=O)(=O)Nc2cncnc2)cc1", "Potency": "9.19 µM (active)"},
      {"smiles": "COc1ccc(CC(=O)Nc2ccc(S(=O)(=O)Nc3cc(C)on3)cc2)cc1C", "activity change, negative = inhibition": "1.36% (inactive)"},
      {"smiles": "Cc1cc(NC(=O)c2ccc(NC(=O)Cc3ccc(Cl)c(Cl)c3)cc2)no1", "activity change, negative = inhibition": "3.41% (inactive)"},
      {"smiles": "Cc1cc(NS(=O)(=O)CCNC(=O)Cc2ccc(Cl)c(Cl)c2)no1", "activity change, negative = inhibition": "4.19% (inactive)"},
      {"smiles": "Cc1cc(NC(=O)c2csc(NC(=O)Cc3ccc(Cl)c(Cl)c3)n2)no1", "activity change, negative = inhibition": "2.82% (inactive)"},
      {"smiles": "Cc1cc(NS(=O)(=O)c2ccc(NC(=O)Cc3ccc(Cl)c(Cl)c3)cc2)n(C)n1", "Potency": "13 µM (active)"},
      {"smiles": "Cc1cc(NS(=O)(=O)c2ccc(NC(=O)Cc3ccc(Cl)c(Cl)c3)cc2)no1", "Potency": "3.66 µM (active)"},
      {"smiles": "Cc1cc(NS(=O)(=O)c2ccc(NC(=O)Cc3ccc(Cl)c(F)c3)cc2)no1", "Potency": "8.19 µM (active)"},
      {"smiles": "Cc1cc(NS(=O)(=O)c2ccc(NC(=O)Cc3ccc(Cl)cc3)cc2)no1", "Potency": "20.6 µM (active)"},
      {"smiles": "O=C(Cc1ccc(Cl)c(Cl)c1)Nc1ccc(S(=O)(=O)Nc2ccon2)cc1", "Potency": "2.06 µM (active)"},
      {"smiles": "Cc1cc(NS(=O)(=O)Cc2ccc(NC(=O)Cc3ccc(Cl)c(Cl)c3)cc2)no1", "Potency": "16.3 µM (active)"},
      {"smiles": "Cc1cc(NS(=O)(=O)c2ccc(NS(=O)(=O)Cc3ccc(Cl)c(Cl)c3)cc2)no1", "activity change, negative = inhibition": "7.09% (inactive)"},
      {"smiles": "Cc1cc(NS(=O)(=O)c2ccc(NC(=O)c3ccc(Cl)c(Cl)c3)cc2)no1", "activity change, negative = inhibition": "-3.99% (inactive)"},
      {"smiles": "CCOC(=O)c1cccc(NS(=O)(=O)c2ccc(NC(=O)Cc3ccc(Cl)c(Cl)c3)cc2)c1", "activity change, negative = inhibition": "6.32% (inactive)"},
      {"smiles": "Cc1cc(N[S+](=O)([O-])c2ccc3cc(NC(=O)Cc4ccc(Cl)c(Cl)c4)ccc3c2)no1", "Potency": "36.6 µM (active)"},
      {"smiles": "Cc1cc(NS(=O)(=O)c2ccc(C(=O)NCc3ccc(Cl)c(Cl)c3)cc2)no1", "Potency": "25.9 µM (active)"},
      {"smiles": "O=C(Cc1ccc(Cl)c(Cl)c1)Nc1ccc(S(=O)(=O)Nc2ccc(C(=O)O)cc2)cc1", "Potency": "4.11 µM (active)"},
      {"smiles": "O=C(Cc1ccc(Cl)c(Cl)c1)Nc1ccc(S(=O)(=O)O)cc1", "Potency": "5.17 µM (active)"},
      {"smiles": "O=C(Cc1ccc(Cl)c(Cl)c1)Nc1ccc(S(=O)(=O)Nc2cccc(C(=O)O)c2)cc1", "Potency": "4.61 µM (active)"},
      {"smiles": "Cc1cc(NS(=O)(=O)c2ccc(NC(=O)Cc3ccc(Cl)c(C(F)(F)F)c3)cc2)no1", "Potency": "5.8 µM (active)"},
      {"smiles": "O=C(Cc1ccc(Cl)c(Cl)c1)Nc1ccc(S(=O)(=O)Nc2cccc(O)c2)cc1", "Potency": "14.6 µM (active)"},
      {"smiles": "Cc1cc(NS(=O)(=O)C2CCN(C(=O)Cc3ccc(Cl)c(Cl)c3)CC2)no1", "activity change, negative = inhibition": "-0.566% (inactive)"},
      {"smiles": "Cc1cc(NS(=O)(=O)c2ccc(NC(=O)Cc3ccc(C)c(C)c3)cc2)no1", "activity change, negative = inhibition": "-3.32% (inactive)"},
      {"smiles": "Cc1cc(NS(=O)(=O)c2ccc(NC(=O)Cc3ccc(Cl)c(Cl)c3)cc2)on1", "Potency": "3.26 µM (active)"},
      {"smiles": "Cc1cc(NS(=O)(=O)c2ccc(N(C)C(=O)Cc3ccc(Cl)c(Cl)c3)cc2)no1", "Potency": "10.3 µM (active)"},
      {"smiles": "Cc1cc(N[S+](=O)([O-])c2ccc(NC(=O)Cc3ccc(Cl)nc3)cc2)no1", "activity change, negative = inhibition": "-2.67% (inactive)"},
      {"smiles": "Cc1cc(NS(=O)(=O)c2ccc(NC(=O)Cc3ccccc3)cc2)no1", "activity change, negative = inhibition": "-9.12% (inactive)"},
      {"smiles": "O=C(Cc1ccc(Cl)c(Cl)c1)Nc1ccc(S(=O)(=O)Nc2ccn[nH]2)cc1", "Potency": "5.8 µM (active)"},
      {"smiles": "Cc1cc(N(C)S(=O)(=O)c2ccc(NC(=O)Cc3ccc(Cl)c(Cl)c3)cc2)no1", "Potency": "16.3 µM (active)"}
    ]}
  ]
}
